The target of test [1] is NADPH oxidase 4 (Homo sapiens) (UniProt Q9NPH5). The test is described as follows: compounds shifting NOX4 Amplex Red fluorescence – cell-based, HEK293-NOX4, tetracycline-induced, NOX inhibitor project, primary screen (AID 1160). The note with it: HEK293-NOX4, Amplex Red H2O2 fluorescence, 45 min; higher = more signal, called active from +8 up or from −8 down.
Test [2] concerns the target NADPH oxidase 5 (Homo sapiens) (UniProt Q96PH1). Nature of the test: compounds shifting NOX5 Amplex Red fluorescence – cell-based, HEK293-NOX5, NOX inhibitor project, primary screen (AID 1161). The note with it: HEK293-NOX5, ionomycin, 45 min, higher = more signal.
A short description of test [3]: compound effects on lung adenocarcinoma cell viability – A549, calcein-AM fluorescence, 48 h, basal, profiling panel (AID 1162). Note: test concentration not given here. The note with it: higher = more signal.
Test [4] is described as follows: compound effects on differentiated 3T3-L1 adipocyte viability – cell-based, 3T3-L1 adipocytes, calcein-AM fluorescence, 48 h, basal, profiling panel (AID 1163). Note: test concentration not given here. The note with it: 3T3-L1 adipocytes viability, higher = more signal.
Test [5] can be described thus: compound effects on hepatocellular carcinoma cell viability – HepG2, calcein-AM fluorescence, 48 h, basal, profiling panel (AID 1164). Note: test concentration not given here. The note with it: higher = more signal.
A short description of test [6]: compound effects on multiple myeloma cell viability – MM1S, calcein-AM fluorescence, 48 h, basal, profiling panel (AID 1165).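 Note: viability of MM1S multiple myeloma cells under basal unstimulated conditions; test concentration not given here.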 The note with it: higher = more signal.
Test [7] is described as follows: calcein-AM signal in unstimulated myeloma cells – cell-based, calcein-AM fluorescence, 48 h, PK04 Diversity Set, profiling panel (AID 1166).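 Note: cells grown under basal conditions without added stimulus; test concentration not given here.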 The conditions noted are these: RPMI8226 myeloma viability, higher = more signal.
Test [8] in a line: JC-1 mitochondrial signal, unstimulated HepG2 cells – cell-based, JC-1 fluorescence, 24 h, 100 nL compound, profiling panel (AID 1167). Note: test concentration not given here. The conditions noted are these: HepG2 mitochondrial potential, higher = more signal.
Test [9] can be described thus: JC-1 mitochondrial signal, unstimulated adipocytes – cell-based, JC-1 fluorescence, 3T3-L1 adipocytes, 24 h, 100 nL compound, profiling panel (AID 1168). Note: test concentration not given here. The conditions noted are these: JC-1 mitochondrial fluorescence, higher = more signal, called active from +8 up or from −8 down.
A short description of test [10]: JC-1 mitochondrial signal, unstimulated myeloma cells – cell-based, JC-1 fluorescence, RPMI8226, 24 h, 100 nL compound, profiling panel (AID 1169). Note: test concentration not given here. The conditions noted are these: JC-1 mitochondrial potential fluorescence, higher = more signal.
The nature of test [11]: JC-1 mitochondrial signal, unstimulated MM1S myeloma – cell-based, JC-1 fluorescence, 24 h, 100 nL compound, profiling panel (AID 1170). Note: test concentration not given here. The conditions noted are these: MM1S mitochondrial potential, higher = more signal.
Test [12] is described as follows: resazurin metabolic signal in A549 cells – cell-based, resazurin fluorescence, 24 h, PK04 Diversity Set, profiling panel (AID 1171). Note: test concentration not given here. The conditions noted are these: A549 viability, higher = more signal, called active from +8 up or from −8 down. (Alamar Blue is a resazurin reagent that responds to reducing activity.)
Test [13] can be described thus: resazurin metabolic signal in HepG2 cells – cell-based, resazurin fluorescence, 24 h, PK04 Diversity Set, profiling panel (AID 1172). Note: test concentration not given here. The conditions noted are these: HepG2 viability, higher = more signal.
A short description of test [14]: budding yeast growth changes without added modifier – OD600, strain BY4716, 24 h, basal condition, primary screen (AID 1173). The note with it: S. cerevisiae BY4716 growth, OD600, 24 h; higher = more signal, called active from +8 up or from −8 down.
A short description of test [15]: viability profiling in MM1S myeloma cells – cell-based, resazurin fluorescence, basal, 24 h, PK04 Diversity Set, profiling panel (AID 1174). Note: test concentration not given here. The conditions noted are these: higher = more signal, called active from +8 up or from −8 down.
Test [16] addresses Dihydroorotate dehydrogenase (quinone), mitochondrial (Plasmodium falciparum (isolate 3D7)) (UniProt Q08210). Nature of the test: inhibition of P. falciparum DHODH – biochemical, C-terminal His tag, absorbance 600 nm, primary screen (AID 1175).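 Note: recombinant parasite enzyme with a five histidine tag at its C terminus; test concentration not given here.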 The note with it: PfDHODH enzyme, DCIP absorbance 600 nm; higher = more signal, called active from +8 up or from −8 down.
The nature of test [17]: growth modulation of vineyard yeast isolate – strain RM11-1a, OD600, basal, 24 h, primary screen (AID 1177).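 Note: cultures grown under basal conditions with no added stressor; test concentration not given here.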 The conditions noted are these: S. cerevisiae RM11-1a growth, OD600, 24 h; higher = more signal, called active from +8 up or from −8 down.
The nature of test [18]: growth of efflux-deficient E. coli DRC39 – strain DRC39, OD650, 24 h, E. coli filamentation inducers, primary screen (AID 1178).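 Note: growth measured as culture turbidity by optical density at 650 nm; test concentration not given here.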 The conditions noted are these: E. coli DRC39 acrAB, higher = more signal, called active from +8 up or from −8 down.
The nature of test [19]: growth of efflux-deficient E. coli DRC39 – strain DRC39, OD650, 48 h, E. coli filamentation inducers, primary screen (AID 1179).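 Note: screen aims at cell division blockers that make cells filament.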 The note with it: E. coli DRC39 delta-acrAB growth, higher = more signal, called active from +8 up or from −8 down.
Test [20] in a line: viability profiling in RPMI8226 myeloma cells – cell-based, resazurin fluorescence, basal, 24 h, PK04 Diversity Set, profiling panel (AID 1180).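 Note: RPMI8826 multiple myeloma cell line at 5000 cells per well; test concentration not given here.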 The note with it: higher = more signal.

In PubChem BioAssay one finds z-score and composite z-score data, which are given here for eight compounds.

SMILES strings stand for the structures. The source made the active and inactive calls.

NADPH oxidase 4 (Homo sapiens), sequence (Q9NPH5 whole entry, looked up): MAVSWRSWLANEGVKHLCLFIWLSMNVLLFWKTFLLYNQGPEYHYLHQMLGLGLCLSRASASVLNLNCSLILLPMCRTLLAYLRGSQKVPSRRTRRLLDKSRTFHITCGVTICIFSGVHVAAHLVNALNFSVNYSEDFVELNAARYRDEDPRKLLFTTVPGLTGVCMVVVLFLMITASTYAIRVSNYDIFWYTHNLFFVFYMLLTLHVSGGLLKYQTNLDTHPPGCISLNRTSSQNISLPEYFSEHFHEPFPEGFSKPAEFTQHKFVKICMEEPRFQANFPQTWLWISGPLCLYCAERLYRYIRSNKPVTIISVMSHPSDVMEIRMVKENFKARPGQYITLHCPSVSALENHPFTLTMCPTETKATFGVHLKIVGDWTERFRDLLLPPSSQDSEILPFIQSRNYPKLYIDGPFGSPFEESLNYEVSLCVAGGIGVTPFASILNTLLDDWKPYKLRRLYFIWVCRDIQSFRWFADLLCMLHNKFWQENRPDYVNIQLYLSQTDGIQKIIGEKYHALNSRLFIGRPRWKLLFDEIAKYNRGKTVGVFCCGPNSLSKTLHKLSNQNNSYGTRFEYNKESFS
NADPH oxidase 5 (Homo sapiens), sequence (Q96PH1 whole entry, looked up): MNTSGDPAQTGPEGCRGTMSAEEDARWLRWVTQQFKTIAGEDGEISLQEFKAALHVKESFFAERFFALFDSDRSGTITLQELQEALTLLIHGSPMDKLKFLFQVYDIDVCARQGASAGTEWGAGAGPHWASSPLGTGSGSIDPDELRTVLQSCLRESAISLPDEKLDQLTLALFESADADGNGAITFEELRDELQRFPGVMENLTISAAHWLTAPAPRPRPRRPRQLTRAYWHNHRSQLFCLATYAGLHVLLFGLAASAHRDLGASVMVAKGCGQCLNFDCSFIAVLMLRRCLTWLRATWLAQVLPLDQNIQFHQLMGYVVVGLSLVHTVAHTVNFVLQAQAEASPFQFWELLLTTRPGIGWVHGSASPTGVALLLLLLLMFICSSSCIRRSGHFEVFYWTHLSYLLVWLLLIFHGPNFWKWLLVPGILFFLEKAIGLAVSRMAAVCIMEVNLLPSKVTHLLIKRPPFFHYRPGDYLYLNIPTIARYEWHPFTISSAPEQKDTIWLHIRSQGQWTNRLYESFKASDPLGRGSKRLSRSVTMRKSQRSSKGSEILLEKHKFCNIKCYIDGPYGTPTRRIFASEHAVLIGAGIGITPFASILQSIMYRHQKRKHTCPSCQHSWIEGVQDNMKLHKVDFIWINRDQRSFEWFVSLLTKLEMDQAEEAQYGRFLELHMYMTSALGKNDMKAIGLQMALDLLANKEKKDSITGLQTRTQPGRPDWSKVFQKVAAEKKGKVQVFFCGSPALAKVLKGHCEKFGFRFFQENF
Dihydroorotate dehydrogenase (quinone), mitochondrial (Plasmodium falciparum (isolate 3D7)), sequence (Q08210 whole entry, looked up): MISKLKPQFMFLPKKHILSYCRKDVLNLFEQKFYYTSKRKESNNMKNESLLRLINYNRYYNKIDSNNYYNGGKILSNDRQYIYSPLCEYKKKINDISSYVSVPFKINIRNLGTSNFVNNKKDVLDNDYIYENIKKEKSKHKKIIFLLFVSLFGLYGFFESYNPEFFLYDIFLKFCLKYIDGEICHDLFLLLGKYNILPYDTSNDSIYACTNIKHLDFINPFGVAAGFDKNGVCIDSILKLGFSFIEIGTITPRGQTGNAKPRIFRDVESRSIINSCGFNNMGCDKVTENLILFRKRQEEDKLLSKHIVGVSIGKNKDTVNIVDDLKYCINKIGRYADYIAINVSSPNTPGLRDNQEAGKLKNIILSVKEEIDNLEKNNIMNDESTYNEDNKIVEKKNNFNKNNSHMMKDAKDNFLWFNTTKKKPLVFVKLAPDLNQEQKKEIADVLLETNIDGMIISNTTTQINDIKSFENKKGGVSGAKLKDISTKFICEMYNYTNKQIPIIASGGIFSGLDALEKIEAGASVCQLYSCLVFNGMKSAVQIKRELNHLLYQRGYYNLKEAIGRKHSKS

As for `CC(C)C[C@@H]1NC(=O)[C@@]23C(=O)N[C@@H](Cc4ccccc4)C2[C@H](C)[C@@]2(C)O[C@H]2C3/C=C/C/C=C\CNC(=O)[C@H](Cc2ccccc2)NC1=O` (stereo not given in full), the z-score is 0.692 (inactive) in test [1]; -3.15 in test [2]; 0.823 in test [3]; 1.14 in [4]; 0.331 in [5]; 0.0263 in [6]. Besides, the z-score is -0.928 in [7]; 1.42 in [8]; 0.868 (inactive) in test [9]; -0.0886 in test [10]; 0.851 in [11]; 0.703 (inactive) in test [12]. Besides, the z-score in test [13] is 0.182; in test [14], -2.28 (inactive); in test [15], -0.295 (inactive); in [17] it was -0.748 (inactive); in [18], 2.7 (inactive); in test [19], 1.22 (inactive). The compound also had a z-score in test [20] of 0.468. For the same compound, the composite z-score in test [16] was 0.113 (inactive).

As to `C=C(COC)/C(=C/C[C@H](OC(C)=O)c1cccc(OCCO)c1)c1cc(C(=O)OC)ccc1OC`, the z-score in test [1] is 0.00567 (inactive); in test [2] it was -3.06; in test [3], -0.344; in test [4] it was 0.81; in [5], -2.15; in test [6], 0.0939. Besides, the z-score is -1.1 in test [7]; 0.616 in test [8]; 1.88 (inactive) in [9]; -0.252 in [10]; 0.471 in test [11]; -1.03 (inactive) in test [12]. Moreover, the z-score is -0.231 in [13]; -17.6 (active) in test [14]; 0.975 (inactive) in test [15]; -21.4 (active) in test [17]; 1.24 (inactive) in test [18]; 0.802 (inactive) in test [19]. This compound also returned a z-score in [20] of 0.59. In test [16], the composite z-score is -9.35 (active).

With `C=C1C=C(Br)C2(OCCCO2)[C@H]2OC12` (stereo not given in full), the z-score in [1] was 0.0158 (inactive); in [2], 0.705; in test [3] it was -1.53; in [4], -0.191; in [5], 0.817; in [6], 0.174. Also, the z-score in [7] is -0.0566; in test [8], 0.533; in test [9] it was -0.696 (inactive); in test [10] it was 0.305; in test [11] it was -0.443; in test [12], -0.54 (inactive). For the same compound, the z-score is -0.92 in test [13]; -0.353 (inactive) in test [14]; -2.94 (inactive) in test [15]; 0.307 (inactive) in [17]; 0.846 (inactive) in [18]; 0.781 (inactive) in [19]. Also, the z-score in test [20] is -0.846. The composite z-score in test [16] is -0.99 (inactive).

As for `CN(C)CCCC[C@@H]1NC(=O)[C@@H]2C[C@H](C(=O)NCCCCCNC(=O)CS)[C@H](c3cccc(OCCO)c3)N2C1=O`, the z-score was 0.366 (inactive) in test [1]; 2.19 in [2]; -0.459 in test [3]; 1.56 in [4]; -1.33 in test [5]; -0.669 in [6]. The z-score in [7] was -0.348; in test [8], 0.902; in [9] it was 0.533 (inactive); in test [10], 0.526; in [11], 0.249; in test [12] it was -0.42 (inactive). Further, the z-score is -0.0484 in test [13]; -1.86 (inactive) in test [14]; 0.78 (inactive) in test [15]; -2.53 (inactive) in [17]; 0.431 (inactive) in test [18]; -0.248 (inactive) in [19]. Besides, the z-score in test [20] worked out at 0.608. For the same compound, the composite z-score in [16] is -1.83 (inactive).

Turning to `COc1ccc([Si](C)(C)[C@@H]2[C@@H](CC(=O)N3CCC[C@H]3CO)O[C@]3(C(=O)N(Cc4ccc(I)cc4)c4ccccc43)[C@H]2C)cc1`, the z-score in test [1] is 0.932 (inactive); in test [2], 4; in test [3] it was -0.298; in test [4], 2.59; in test [5] it was -2.95; in test [6], -2.58. The z-score in test [7] is -4.35; in test [8] it was 2.47; in test [9], 1.67 (inactive); in test [10], -1.04; in test [11], -0.818; in test [12], -2.59 (inactive). The z-score in test [13] is -1.37; in [14] it was -1.91 (inactive); in [15] it was -2.56 (inactive); in test [17] it was -0.289 (inactive); in [18], 1.66 (inactive); in [19] it was 0.78 (inactive). Also, the z-score in test [20] is -2.59. In addition, in [16], the composite z-score is 0.413 (inactive).

As to `O=C1O[C@H](c2ccccc2)[C@H](c2ccccc2)N2[C@H]1[C@@H](C(=O)NC[C@H](O)c1ccccc1)[C@]1(C(=O)Nc3ccc(C#CC4(O)CCCCCC4)cc31)[C@H]2c1ccc(O)cc1`, the z-score in [1] was 0.753 (inactive); in test [2], 1.58; in [3], 0.97; in [4] it was 1.43; in test [5], -0.641; in [6], -0.804. Also, the z-score is -1.62 in test [7]; -1.71 in test [8]; -0.947 (inactive) in [9]; -0.672 in test [10]; -0.566 in test [11]; 0.814 (inactive) in test [12]. Besides, the z-score in test [13] was 0.82; in test [14] it was -1.55 (inactive); in [15] it was 0.557 (inactive); in test [17] it was -0.49 (inactive); in test [18] it was 0.487 (inactive); in [19] it was 0.972 (inactive). The same compound displayed a z-score in test [20] of 0.327. Besides, the composite z-score in test [16] is -0.154 (inactive).

In the case of `O=C(NO)[C@]1(Cc2ccccc2)N=C(c2ccc(OCCCO)cc2)O[C@@H]1c1ccccc1`, the z-score in test [1] was 0.551 (inactive); in test [2] it was 2.06; in test [3] it was 1.86; in test [4] it was 1.33; in [5], 1.18; in test [6], 1.87. Besides, the z-score was -0.459 in test [7]; 1.59 in test [8]; 1.3 (inactive) in [9]; -0.737 in [10]; 1.02 in [11]; 1.02 (inactive) in [12]. The z-score in test [13] was 1.47; in test [14], -2.78 (inactive); in [15], 1.41 (inactive); in test [17] it was -4.43 (inactive); in test [18], 2.26 (inactive); in test [19], 2.18 (inactive). Moreover, in [20], the z-score stood at 0.963. In addition, in test [16], the composite z-score was 0.461 (inactive).

For `CCOC(=O)C[C@H]1[C@H](OC(=O)c2ccc(-c3ccccc3)cc2)[C@@H](NC(=O)C2CCCCC2)c2cc(OCCCO)ccc2N1C(=O)c1ccc2ccccc2n1`, the z-score was 1.3 (inactive) in test [1]; 1.94 in test [2]; 1.23 in [3]; 1.25 in [4]; -0.0303 in [5]; 0.881 in test [6]. Besides, the z-score was 0.179 in test [7]; 2.69 in test [8]; 1.82 (inactive) in test [9]; -0.953 in test [10]; 0.717 in test [11]; 1.02 (inactive) in [12]. Also, the z-score was 1.24 in [13]; -0.275 (inactive) in test [14]; 1.22 (inactive) in [15]; -1.33 (inactive) in [17]; 1.56 (inactive) in test [18]; 0.999 (inactive) in test [19]. The compound further gave a z-score in [20] of 0.509. The composite z-score in test [16] was 0.478 (inactive).
